Measurements as given in PubChem BioAssay (NCATS).
Records with an inconclusive call do not appear. Where a call stands in place of a potency, no number is given. Unmarked numbers belong to inactive results. Calls of active or inactive are those of the source. The call rests on the fitted dose curve; in most records, active means well fitted curve in the direction sought with a large enough effect; inconclusive means small, poorly fitted or top-dose-only effect, or another doubt; inactive means no such curve, though single readings can be large; an effect the other way counts as inactive or inconclusive. Square brackets hold non-standard residues; d marks the D form. Peptide text beside a SMILES is read from it. * marks the point of attachment. Dolaproine = CO[C@@H]([C@@H]1CCCN1)[C@@H](C)C(=O)O; Dil = CC[C@H](C)[C@H](NC)[C@@H](CC(=O)O)OC; Doe = c1ccc(C[C@H](N*)c2nccs2)cc1; Aib = CC(C)(N)C(=O)O

What was measured:
[1] = biological target: Aldehyde dehydrogenase, mitochondrial (Homo sapiens) (UniProt P05091); experiment: qHTS for Inhibitors of the Aldehyde Dehydrogenase Family (ALDH2) Primary screen (AID 2061308); further: nearly all actives have a fitted effect of over 55% in size
[2] = biological target: Retinaldehyde dehydrogenase 3 (Homo sapiens) (UniProt P47895); experiment: qHTS for Inhibitors of the Aldehyde Dehydrogenase Family (ALDH1A3) Primary screen (AID 2061315)
[3] = BET inhibitor-based combinations targeting novel dependencies in MECOM-rearranged (r) AML: SET-2 cell line (AID 2202231); details: SET-2 AML cells viability, CellTiter-Glo luminescence, 48 h; viability: hits give low values, concentration not given here; further: nearly all actives have a fitted effect of over 35% in size; further: potency means the concentration at half of the fitted maximal effect
Summary of the method: (§1)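 A 48 hr incubation preceded viability reading by CellTiter-Glo, with 15 min room-temperature development. Dose series had 11 points; normalization used DMSO and empty wells; AUC was computed and mean-centered per line as Z-AUC.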

[4] = BET inhibitor-based combinations targeting novel dependencies in MECOM-rearranged (r) AML: OCI-AML3 cell line (AID 2202232); details: Potency: OCI-AML3 viability; further: nearly all actives have a fitted effect of over 35% in size; further: potency means the concentration at half of the fitted maximal effect
Summary of the method: as §1

[5] = BET inhibitor-based combinations targeting novel dependencies in MECOM-rearranged (r) AML: MV-4-11 cell line (AID 2202233); further: nearly all actives have a fitted effect of over 45% in size; further: potency means the concentration at half of the fitted maximal effect
Summary of the method: (§2)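 Each compound is tested in an 11-point concentration series against 500 seeded cells/well for 48 hr. The luminescent viability signal is normalized to DMSO and blank wells, then reduced to AUC and a cell-line-centred Z-AUC.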

[6] = BET inhibitor-based combinations targeting novel dependencies in MECOM-rearranged (r) AML: HNT-34 cell line (AID 2202234); further: nearly all actives have a fitted effect of over 35% in size; further: potency means the concentration at half of the fitted maximal effect
Summary of the method: as §2

[7] = BET inhibitor-based combinations targeting novel dependencies in MECOM-rearranged (r) AML: UCSD-AML1 cell line (AID 2202235); further: nearly all actives have a fitted effect of over 40% in size; further: potency means the concentration at half of the fitted maximal effect
Summary of the method: as §2

[8] = BET inhibitor-based combinations targeting novel dependencies in MECOM-rearranged (r) AML: AML-191 cell line (AID 2202236; further: nearly all actives have a fitted effect of over 35% in size)
Summary of the method: as §1

[9] = BET inhibitor-based combinations targeting novel dependencies in MECOM-rearranged (r) AML: AML-194 cell line (AID 2202237; further: nearly all actives have a fitted effect of over 40% in size)
Summary of the method: as §1

Compound: CN1Cc2c(ccc3c2OCO3)[C@@H]2[C@H]1c1cc3c(cc1C[C@@H]2O)OCO3
- Potency [1]: inactive
- Potency [2]: inactive

Compound: CCN1CCN(C(c2ccc(Cl)cc2)c2ccc(Cl)cc2)CC1
- Potency [1]: inactive
- Potency [2]: inactive

Compound: C=C1[C@@H](C)C2[C@H](Cc3ccccc3)NC(=O)[C@@]23C(/C=C/C[C@H](C)C[C@@](C)(O)/C=C/[C@@H]3OC(C)=O)[C@@H]1O (some centres not stated)
- Potency [1]: inactive
- Potency [2]: inactive

Compound: CCc1nn2c(=O)c(C)c(N3CCNCC3)nc2s1
- Potency [1]: inactive
- Potency [2]: inactive

Compound: CC[C@H]1C2CC3[C@@H]4N(C)c5ccccc5[C@]45C[C@@H]([C@H]2[C@H]5O)N3[C@H]1O
- Potency [1]: inactive
- Potency [2]: inactive

Compound: CCOc1ccc(CCNC(=O)c2cc3sccc3n2CCN(C)C)cc1OCC
- Potency [1]: inactive
- Potency [2]: inactive

Compound: CC(=O)Nc1ncc(S(=O)(=O)N2CCOCC2)s1
- Potency [1]: inactive
- Potency [2]: inactive

Compound: O=C(Nc1nnc(-c2cccs2)o1)c1ccc(Cl)cc1
- Potency [1]: inactive
- Potency [2]: inactive

Compound: O=S(=O)(Nc1cccc2ccncc12)c1ccc(NCc2cccc(Cl)c2O)cc1
- Potency [1]: inactive
- Potency [2]: inactive

Compound: CCCc1ccc(NC(=O)c2ccc3c(c2)NC(=O)CS3)cc1
- Potency [1]: inactive
- Potency [2]: inactive

Compound: C#C[C@]1(O)CC[C@H]2[C@@H]3CC[C@H]4Cc5nc6nc7ccccc7n6cc5C[C@]4(C)[C@H]3CC[C@@]21C
- Potency [1]: inactive
- Potency [2]: inactive

Compound: Cc1cc(-c2nnc3n2CCCCC3)c(C)n1-c1cccnc1
- Potency [1]: inactive
- Potency [2]: inactive

Compound: COC(=O)c1nc(-c2cccc3ccccc23)oc1OC
- Potency [1]: inactive
- Potency [2]: inactive

Compound: Cc1c(P(=S)(c2ccccc2)c2ccccc2)[n+]2ccccc2n1C
- Potency [1]: inactive
- Potency [2]: inactive

Compound: Fc1cc(F)c2c(c1)C1C=CCC1C(c1cccnc1)N2 (configuration not stated)
- Potency [1]: inactive
- Potency [2]: inactive

Compound: C/C=C(\C)C(=O)O[C@H]1CC2C(=C1C)[C@H]1OC(=O)[C@](C)(O)[C@]1(O)[C@H](OC(=O)CCC)C[C@@]2(C)OC(C)=O (some centres not stated)
- Potency [1]: inactive
- Potency [2]: inactive

Compound: CC[C@H](C)[C@H](NC(=O)[C@H]1CCCCN1C)C(=O)N(COC(=O)CC(C)C)[C@H](C[C@@H](OC(C)=O)c1nc(C(=O)N[C@@H](Cc2ccc(O)cc2)C[C@H](C)C(=O)O)cs1)C(C)C
- activity change, negative = inhibition [1]: -2.41% [at 1.12 µM]
- activity change, negative = inhibition [2]: 6.02% [at 1.12 µM]

Compound: CC1=C(C(=O)Nc2nccs2)C(c2ccccc2Br)N=C(Nc2nc3ccccc3o2)N1 (configuration not stated)
- Potency [1]: inactive
- Potency [2]: inactive

Compound: O=C(NCCN1CCC2(CC1)C(=O)NCN2c1cccc(F)c1)c1ccc2ccccc2c1
- Potency [1]: inactive
- Potency [2]: inactive

Compound: Cc1cccc(-n2cnc3cc(C(=O)N4CCCC(C)C4)ccc32)c1 (configuration not stated)
- Potency [1]: inactive
- Potency [2]: inactive

Compound: Cc1[nH]c2ccccc2c1P(=S)(c1ccccc1)c1ccccc1
- Potency [1]: inactive
- Potency [2]: inactive

Compound: COC1CC(O[C@H]2CC[C@]3(C=O)C4CC[C@]5(C)[C@@H](C6=CC(=O)OC6)CC[C@]5(O)[C@@H]4CC[C@]3(O)C2)OC(C)C1O[C@@H]1O[C@H](CO)[C@@H](O)[C@H](O)[C@H]1O (some centres not stated)
- Potency [1]: inactive
- Potency [2]: inactive

Compound: COC(=O)C12C(=O)C(C)(O)C(=O)C1(C)C(C)=CC1C3(C=O)CCC(OC(C)=O)C(C)(C)C3CCC12C (configuration not stated)
- Potency [1]: inactive
- Potency [2]: inactive

Compound: Cn1cc(Br)c(C2N=C(Nc3nc4ccccc4o3)NC3=C2C(=O)CCC3)n1 (configuration not stated)
- Potency [1]: inactive
- Potency [2]: inactive

Compound: COC(=O)c1ccc(O)c2ncc(N3CCN(C)CC3)cc12
- Potency [1]: inactive
- Potency [2]: inactive

Compound: C[C@@H]1[C@H](O)[C@@H](C)/C=C/C=C/CC/C=C/C=C/C=C/C=C/[C@H](O[C@H]2O[C@@H](C)[C@H](O)[C@@H](N)[C@H]2O)C[C@@H]2O[C@](O)(C[C@@H](O)[C@H](O)CC[C@@H](O)C[C@@H](O)C[C@@H](O)CC(=O)O[C@H]1C)C[C@H](O)[C@H]2C(=O)O
- Potency [1]: inactive
- Potency [2]: inactive

Compound: O=C(Nc1ncc(Cc2ccc(C(F)(F)F)cc2)s1)c1cn(-c2ccccc2)cn1
- Potency [1]: inactive
- Potency [2]: inactive

Compound: O=S(=O)(Nc1nccs1)c1ccc(NCc2cccc(F)c2O)cc1
- Potency [1]: inactive
- Potency [2]: inactive

Compound: C[n+]1cc(P(=S)(c2ccccc2)c2ccccc2)n2ccccc21
- Potency [1]: inactive
- Potency [2]: inactive

Compound: CCc1nn2c(=O)c(F)c(N3CCNCC3)nc2s1
- Potency [1]: inactive
- Potency [2]: inactive

Compound: Cc1cc(-c2nnc3n2CCCCC3)c(C)n1-c1ccc(Cl)cc1
- Potency [1]: inactive
- Potency [2]: inactive

Compound: CCOc1ccc(CCNC(=O)c2cc3ccccc3n2Cc2ccccn2)cc1OCC
- Potency [1]: inactive
- Potency [2]: inactive

Compound: Cc1ccccc1[C@@H](C(=O)NC1CCCCC1)N(C(=O)Cn1ccnc1C)c1cccc(F)c1
- Potency [1]: inactive
- Potency [2]: inactive

Compound: C[C@@]12OC(=O)[C@]1([C@@H](O)[C@@H]1C=CCCC1)NC(=O)[C@@H]2CCCl
- Potency [3]: 26.3 nM (active)
- Potency [4]: 20.9 nM (active)
- Potency [5]: 23.5 nM (active)
- Potency [6]: 37.2 nM (active)
- Potency [7]: 33.2 nM (active)

Compound: CN1C(=O)[C@@H](NC(=O)[C@H](CCC(F)(F)F)[C@H](CCC(F)(F)F)C(N)=O)N=C(c2ccccc2)c2ccccc21
- viability [3]: 114%
- Potency [4]: inactive
- Potency [5]: inactive
- Potency [6]: inactive
- Potency [7]: inactive
- Potency [8]: inactive
- Potency [9]: inactive

Compound: CCOC(=O)C1CCN(C(=O)C2(NC(=O)Nc3ccccc3Cl)CCCC2)CC1
- Potency [1]: inactive
- Potency [2]: inactive

Compound: CC[C@H](C)[C@@H]([C@@H](CC(=O)N1CCC[C@H]1[C@H](OC)[C@@H](C)C(=O)N[C@@H](Cc1ccccc1)c1nccs1)OC)N(C)C(=O)[C@@H](NC(=O)C(C)(C)N)C(C)C (H-[Aib]V[Dil][Dolaproine]-Doe)
- Potency [1]: inactive
- Potency [2]: inactive
